Experimental findings from publication PMC4081100, “A DNA-binding-site landscape and regulatory network analysis for NAC transcription factors in Arabidopsis thaliana” are described below.

Holding throughout (experiment): universal protein binding microarray (PBM); transcription factors of Arabidopsis thaliana; high values mean tight binding
One experiment concerns the target T1, GST-ANAC092(1-176) (Arabidopsis thaliana, UniProt Q9FKA0 1-176).
T1 sequence: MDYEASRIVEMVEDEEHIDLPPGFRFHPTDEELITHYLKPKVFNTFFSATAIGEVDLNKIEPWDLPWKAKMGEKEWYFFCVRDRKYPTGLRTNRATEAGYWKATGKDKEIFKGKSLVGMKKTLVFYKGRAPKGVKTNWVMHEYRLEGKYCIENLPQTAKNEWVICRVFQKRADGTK
The conditions noted are these: protein: recombinant; tags: GST; chain copies: 2; dsDNA, one strand shown. In short, it runs like this:
(§1)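 Protein amounts were determined by A280 or anti-GST western blot after glutathione–Sepharose 4B purification of GST-tagged proteins induced in cells, with zinc acetate included for zinc-finger proteins. Duplicate runs at 200 to 500 nM final were done on custom all-10-mer Agilent 4 × 180K arrays made double-stranded by primer extension. The normalised enrichment score (E-score) over gapped and ungapped 8-mers is the measure of binding.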

Another experiment has as its target GST-NTL6(1-168) (Arabidopsis thaliana, UniProt Q9SCK6 1-168). The conditions noted are these: protein: recombinant; tags: GST; chain copies: 2; dsDNA, one strand shown. In short, it runs like this:
as §1

A further experiment addresses T2, GST-ANAC019 NAC domain (Arabidopsis thaliana, UniProt Q9C932 14-162).
T2 sequence: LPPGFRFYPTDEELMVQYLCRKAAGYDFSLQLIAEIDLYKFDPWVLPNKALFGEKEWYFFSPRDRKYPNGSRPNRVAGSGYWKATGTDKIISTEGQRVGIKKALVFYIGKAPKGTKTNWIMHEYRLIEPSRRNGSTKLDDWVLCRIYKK
The following applies: protein: recombinant; tags: GST; chain copies: 2; dsDNA, one strand shown. In outline:
as §1

A further experiment addresses T3, GST-ANAC055(1-171) (Arabidopsis thaliana, UniProt Q9LDY8 1-171).
T3 sequence: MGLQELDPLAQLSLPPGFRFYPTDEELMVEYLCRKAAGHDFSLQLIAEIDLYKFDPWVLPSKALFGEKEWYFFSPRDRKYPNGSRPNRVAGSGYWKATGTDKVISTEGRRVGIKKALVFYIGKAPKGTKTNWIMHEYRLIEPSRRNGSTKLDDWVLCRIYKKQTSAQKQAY
The following applies: protein: recombinant; tags: GST; chain copies: 2; dsDNA, one strand shown. In short, it runs like this: as §1

A further experiment has as its target T4, GST-ATAF1 NAC domain (Arabidopsis thaliana, UniProt Q39013 7-158).
T4 sequence: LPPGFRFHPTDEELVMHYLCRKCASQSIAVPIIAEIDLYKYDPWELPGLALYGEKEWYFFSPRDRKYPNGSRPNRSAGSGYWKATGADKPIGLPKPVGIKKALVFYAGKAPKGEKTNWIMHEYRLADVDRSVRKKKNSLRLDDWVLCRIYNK
The following applies: protein: recombinant; tags: GST; chain copies: 2; dsDNA, one strand shown. In short, it runs like this:
as §1

Experiment [1] deals with T5, GST-ANAC092(1-285) full length (Arabidopsis thaliana, UniProt Q9FKA0 1-285).
T5 sequence: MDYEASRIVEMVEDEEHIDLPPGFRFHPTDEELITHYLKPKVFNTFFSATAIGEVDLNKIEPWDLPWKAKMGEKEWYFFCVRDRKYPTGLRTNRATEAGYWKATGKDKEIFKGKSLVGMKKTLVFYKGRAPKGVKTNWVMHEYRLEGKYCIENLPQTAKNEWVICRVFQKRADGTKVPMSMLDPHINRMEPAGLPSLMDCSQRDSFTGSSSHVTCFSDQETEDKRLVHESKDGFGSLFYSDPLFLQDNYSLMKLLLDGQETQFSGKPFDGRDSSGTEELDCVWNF
The following applies: protein: recombinant; tags: GST; chain copies: 2; dsDNA, one strand shown. In short, it runs like this: as §1

The next experiment addresses T6, GST-NAP(1-166) (Arabidopsis thaliana, UniProt O49255 1-166).
T6 sequence: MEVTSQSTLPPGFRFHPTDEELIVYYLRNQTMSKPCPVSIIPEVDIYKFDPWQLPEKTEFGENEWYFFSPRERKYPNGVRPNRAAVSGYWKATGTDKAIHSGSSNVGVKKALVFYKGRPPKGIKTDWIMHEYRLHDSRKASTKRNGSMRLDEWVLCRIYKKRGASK
The conditions noted are these: protein: recombinant; tags: GST; chain copies: 2; dsDNA, one strand shown. In short, it runs like this:
as §1

A further experiment has as its target T7, GST-NST2(1-184) (Arabidopsis thaliana, UniProt Q9M274 1-184).
T7 sequence: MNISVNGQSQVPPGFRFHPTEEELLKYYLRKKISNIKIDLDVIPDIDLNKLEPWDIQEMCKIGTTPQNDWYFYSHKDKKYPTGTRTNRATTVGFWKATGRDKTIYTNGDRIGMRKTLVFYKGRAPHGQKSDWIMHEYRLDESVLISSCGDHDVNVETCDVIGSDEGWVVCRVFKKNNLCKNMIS
The following applies: protein: recombinant; tags: GST; chain copies: 2; dsDNA, one strand shown. In short, it runs like this:
as §1

A further experiment has as its target T8, GST-NTL8 NAC domain (Arabidopsis thaliana, UniProt Q9XIN7 14-156).
T8 sequence: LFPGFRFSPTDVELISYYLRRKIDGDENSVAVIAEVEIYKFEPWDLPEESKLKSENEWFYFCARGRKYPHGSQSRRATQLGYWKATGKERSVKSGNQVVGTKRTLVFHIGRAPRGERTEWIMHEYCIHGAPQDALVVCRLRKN
The conditions noted are these: protein: recombinant; tags: GST; chain copies: 2; dsDNA, one strand shown. In short, it runs like this: as §1

Another experiment addresses T9, GST-SND1(1-203) (Arabidopsis thaliana, UniProt Q9LPI7 1-203).
T9 sequence: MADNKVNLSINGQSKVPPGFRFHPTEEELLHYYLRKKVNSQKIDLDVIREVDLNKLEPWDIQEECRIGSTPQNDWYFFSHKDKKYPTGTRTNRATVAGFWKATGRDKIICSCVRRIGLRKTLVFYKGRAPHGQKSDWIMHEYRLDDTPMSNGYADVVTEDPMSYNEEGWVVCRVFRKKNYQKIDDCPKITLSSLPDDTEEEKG
The following applies: protein: recombinant; tags: GST; chain copies: 2; dsDNA, one strand shown. In outline:
as §1

The next experiment has as its target T10, GST-VND3 NAC domain (Arabidopsis thaliana, UniProt Q9FH59 12-162).
T10 sequence: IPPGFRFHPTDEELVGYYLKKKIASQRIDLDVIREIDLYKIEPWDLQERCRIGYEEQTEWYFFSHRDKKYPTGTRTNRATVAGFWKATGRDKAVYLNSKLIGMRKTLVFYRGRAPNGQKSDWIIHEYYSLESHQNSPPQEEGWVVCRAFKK
The conditions noted are these: protein: recombinant; tags: GST; chain copies: 2; dsDNA, one strand shown. In outline: as §1

For another experiment, the target named is T11, GST-VND7 NAC domain (Arabidopsis thaliana, UniProt Q9C8W9 9-158).
T11 sequence: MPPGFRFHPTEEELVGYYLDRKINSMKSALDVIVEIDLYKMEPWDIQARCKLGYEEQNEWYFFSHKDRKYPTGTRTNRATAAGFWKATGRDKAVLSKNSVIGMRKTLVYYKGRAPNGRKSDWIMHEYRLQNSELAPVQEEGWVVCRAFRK
The conditions noted are these: protein: recombinant; tags: GST; chain copies: 2; dsDNA, one strand shown. In outline:
as §1

A further experiment deals with GST-WRKY1(266-371) (Arabidopsis thaliana, UniProt Q9SI37 266-371). The following applies: protein: recombinant; tags: GST; dsDNA, one strand shown. In outline:
as §1

Chain of GST-NTL6(1-168) (Q9SCK6 1-168): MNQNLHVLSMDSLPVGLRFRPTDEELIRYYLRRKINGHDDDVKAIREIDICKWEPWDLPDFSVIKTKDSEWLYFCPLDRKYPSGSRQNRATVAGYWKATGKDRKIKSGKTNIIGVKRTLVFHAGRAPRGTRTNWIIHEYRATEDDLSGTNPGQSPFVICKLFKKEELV
Chain of GST-WRKY1(266-371) (Q9SI37 266-371): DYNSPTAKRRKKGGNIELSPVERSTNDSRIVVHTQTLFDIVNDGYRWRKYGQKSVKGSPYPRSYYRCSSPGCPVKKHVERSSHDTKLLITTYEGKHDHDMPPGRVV

In the case of ACGCAAGA, the binding signal with GST-ANAC092(1-176) was found to be 0.449 E-score; with GST-NTL6(1-168) it was 0.116 E-score; with GST-ANAC019 NAC domain, 0.243 E-score; with GST-ANAC055(1-171) it was 0.264 E-score; with GST-ATAF1 NAC domain, 0.156 E-score; in experiment [1], 0.456 E-score. For the same sequence, the binding signal with GST-NAP(1-166) came out at 0.285 E-score; in the experiment with GST-NST2(1-184) it was 0.315 E-score; in the experiment with GST-NTL8 NAC domain, 0.128 E-score; in the experiment with GST-SND1(1-203), 0.405 E-score; with GST-VND3 NAC domain, 0.252 E-score; with GST-VND7 NAC domain it was 0.194 E-score. The binding signal with GST-WRKY1(266-371) stood at 0.123 E-score.

With CGTCAAAC, the binding signal worked out at 0.109 E-score with GST-ANAC092(1-176); 0.0906 E-score in the experiment with GST-NTL6(1-168); 0.0928 E-score in the experiment with GST-ANAC019 NAC domain; 0.163 E-score with GST-ANAC055(1-171); 0.147 E-score in the experiment with GST-ATAF1 NAC domain; 0.134 E-score in [1]. Besides, the binding signal is 0.0647 E-score in the experiment with GST-NAP(1-166); 0.159 E-score with GST-NST2(1-184); 0.198 E-score with GST-SND1(1-203); 0.145 E-score with GST-VND3 NAC domain; 0.129 E-score with GST-VND7 NAC domain; 0.44 E-score with GST-WRKY1(266-371).

For ACGTAAAA, the binding signal with GST-ANAC092(1-176) stood at 0.366 E-score; in the experiment with GST-NTL6(1-168) it was 0.161 E-score; with GST-ANAC019 NAC domain it was 0.336 E-score; with GST-ANAC055(1-171), 0.331 E-score; in the experiment with GST-ATAF1 NAC domain, 0.35 E-score; in [1], 0.406 E-score. Moreover, the binding signal with GST-NAP(1-166) was 0.326 E-score; with GST-NST2(1-184) it was 0.312 E-score; with GST-NTL8 NAC domain, 0.0957 E-score; with GST-SND1(1-203), 0.436 E-score; with GST-VND3 NAC domain, 0.368 E-score; with GST-VND7 NAC domain, 0.344 E-score. Further, in the experiment with GST-WRKY1(266-371), the binding signal stood at 0.0914 E-score.

Take AATTACGT: the binding signal with GST-ANAC092(1-176) is 0.439 E-score; with GST-NTL6(1-168), 0.142 E-score; in the experiment with GST-ANAC019 NAC domain it was 0.472 E-score; with GST-ANAC055(1-171), 0.446 E-score; with GST-ATAF1 NAC domain, 0.435 E-score; in [1], 0.421 E-score. The binding signal with GST-NAP(1-166) came to 0.454 E-score; with GST-NST2(1-184), 0.352 E-score; in the experiment with GST-NTL8 NAC domain, 0.205 E-score; with GST-SND1(1-203), 0.42 E-score; in the experiment with GST-VND3 NAC domain it was 0.47 E-score; with GST-VND7 NAC domain, 0.46 E-score. Also, the binding signal with GST-WRKY1(266-371) turned out to be 0.185 E-score.

In the case of CAAGGAAA, the binding signal with GST-ANAC092(1-176) amounted to 0.231 E-score; with GST-NTL6(1-168), 0.31 E-score; in the experiment with GST-ANAC019 NAC domain, 0.165 E-score; in the experiment with GST-ANAC055(1-171), 0.147 E-score; in the experiment with GST-ATAF1 NAC domain, 0.167 E-score; in experiment [1], 0.241 E-score. Further, the binding signal with GST-NAP(1-166) stood at 0.0952 E-score; with GST-NST2(1-184) it was 0.189 E-score; with GST-NTL8 NAC domain, 0.46 E-score; with GST-SND1(1-203) it was 0.242 E-score; with GST-VND3 NAC domain it was 0.202 E-score; with GST-VND7 NAC domain, 0.181 E-score. Besides, the binding signal in the experiment with GST-WRKY1(266-371) was found to be 0.0889 E-score.

Turning to TTACGTAA, the binding signal with GST-ANAC092(1-176) was found to be 0.476 E-score; with GST-NTL6(1-168), 0.171 E-score; in the experiment with GST-ANAC019 NAC domain, 0.479 E-score; with GST-ANAC055(1-171) it was 0.478 E-score; with GST-ATAF1 NAC domain it was 0.465 E-score; in experiment [1], 0.469 E-score. For the same sequence, the binding signal with GST-NAP(1-166) came out at 0.484 E-score; in the experiment with GST-NST2(1-184), 0.433 E-score; with GST-NTL8 NAC domain, 0.411 E-score; in the experiment with GST-SND1(1-203), 0.484 E-score; with GST-VND3 NAC domain, 0.483 E-score; with GST-VND7 NAC domain, 0.481 E-score. Besides, the binding signal in the experiment with GST-WRKY1(266-371) amounted to 0.0521 E-score.
